Measurements: the supplement of paper PMC5940239
Values without a mark were called inactive.

Test system: Madurella mycetomatis MM55
Experiment: percent growth relative to solvent control; higher = less inhibition, active = 20 or less
Settings: 100 µM; 7 days

Structure (SMILES)	percent growth
Nc1ncnc2c1c(-c1cnc3ccccc3c1)nn2CC1CCNCC1	93.3%
CC(C)(C)OC(=O)N1CCN(c2nccc(-c3ccc(-c4ccc(Cl)cc4)s3)n2)CC1	103%
CC1(COc2ccc(N3CCC(Oc4ccc(OC(F)(F)F)cc4)CC3)cc2)Cn2cc([N+](=O)[O-])nc2O1 (stereo not drawn)	111%
CCc1ccccc1-n1c(C)cn2c3c(=O)n(C(C(=O)OC)C(C)C)c(=O)n(C)c3nc12 (stereo not drawn)	79.9%
Cn1ccnc1CNCCS(=O)(=O)c1cccc(Nc2ccc(-c3cccc(F)c3)cn2)c1	65.7%
Cc1cc(C)cc(COc2ccc3c(C)c(CCC(=O)O)c(=O)oc3c2C)c1	84.8%
NC(=O)c1cc(Br)ccc1OCCOc1ccccc1	92.8%
N=C(N)c1ccc(OCCCCCOc2ccc(C(=N)N)cc2)cc1	48.7%
CC(=O)Nc1ccc(NC(=O)c2cc(-c3cc(Cl)ccc3O)[nH]n2)cc1	155%
Cc1ccc(S(=O)(=O)N2CCN(C(=O)c3cc(-c4ccccc4)[nH]n3)CC2)cc1	146%
CCc1cc(=O)n(C)c(SC(C)C(=O)Nc2ccc(F)cc2)n1 (stereo not drawn)	61.1%
Cc1cc(Cl)c(S(=O)(=O)N2CCCC2)cc1OCC(=O)NC1CCCCC1	104%
O=C1[C@@H](Oc2ccccc2)[C@@H](c2ccc(Cl)cc2)N1CCn1cnc2c(NCc3ccccc3)ncnc21	98.5%
CCN(CC)S(=O)(=O)c1ccc(Cl)c(C(=O)Nc2ccc3nc(C)sc3c2)c1	119%
NCC(=O)N1CCn2c(nc(-c3ccccc3)c2Nc2ccc3c(c2)OCO3)C1	157%
CC(C)(C)c1cc(C(=O)N2CCN(c3nccnc3C#N)CC2)n(Cc2ccccc2)n1	56.8%
CCc1nc2ccccc2n1CC(O)COc1cc(C)ccc1Cl (stereo not drawn)	93.7%
OCCc1ccc(Nc2nccc(-c3nnc4ccccn34)n2)cc1	88.7%
CNC(=O)C1Cc2c([nH]c3cc(Cl)ccc23)C2(CCN(CCc3ccccc3)CC2)N1 (stereo not drawn)	70%
O=C(N[C@H](Cc1ccccc1)C(=O)Nc1ccccc1N1CCOCC1)c1cccs1	36.5%
COc1cccc2c(C)nc(N=C(N)N)nc12	96.9%
Nc1nccc2ccc(Oc3ccncc3)cc12	71.5%
Cc1nn2c(O)c3c(nc2c1-c1ccc(F)cc1)CCCC3	113%
